In PubChem BioAssay AID1347077 (National Center for Advancing Translational Sciences (NCATS), 2019) one finds outcome data, which are given here for 97 compounds.

Screen size: about 44,000 compounds; fewer than 10 were called active. Calls follow the shape of the dose curve; as a rule, active = well fitted activation curve with a large enough effect; inconclusive = small, poorly fitted or top-dose-only effect, or another doubt; inactive = no such curve, though single readings can be large or run the other way. The list is a sample of the results.

Chain of Beta-2 adrenergic receptor (Homo sapiens) (P07550 whole entry, looked up): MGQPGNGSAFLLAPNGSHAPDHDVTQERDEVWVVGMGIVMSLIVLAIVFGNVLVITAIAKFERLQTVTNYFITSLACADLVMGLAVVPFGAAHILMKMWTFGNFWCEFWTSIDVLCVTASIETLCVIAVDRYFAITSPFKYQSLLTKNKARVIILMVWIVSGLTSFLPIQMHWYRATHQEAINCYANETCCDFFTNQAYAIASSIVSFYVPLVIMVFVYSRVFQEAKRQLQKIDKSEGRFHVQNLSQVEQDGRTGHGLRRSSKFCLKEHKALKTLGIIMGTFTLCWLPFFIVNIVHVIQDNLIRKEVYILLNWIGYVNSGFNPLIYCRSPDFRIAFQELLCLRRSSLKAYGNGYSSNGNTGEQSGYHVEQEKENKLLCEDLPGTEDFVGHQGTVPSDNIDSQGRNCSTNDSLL

For the assay, the target named is Beta-2 adrenergic receptor (Homo sapiens) (UniProt P07550). Kind of assay: qHTS assay of beta-arrestin-biased ligands of beta2-adrenergic receptor: NCGC Sytravon Library Screen. The settings on record: HTLA Tango cells, beta-arrestin recruitment, luciferase luminescence, 18 h; series mostly up to 46.1 µM. The text has this:
The concept of biased agonism is an emerging concept of molecular pharmacology which proposes that seven transmembrane receptors (7TMRs) or G protein-coupled receptors (GPCRs), exist in multiple signaling conformations and complexes and that ligands (either agonists or antagonists) can induce signaling biased responses for distinct signal transduction cascades. […] Furthermore, accumulating evidence over the last decade has drawn attention to a novel function of beta-arrestins as signal transducers that scaffold various signaling molecules upon activation of 7TMRs. […] This beta-arrestin-biased signaling presumably leads to distinct physiological outcomes from those by G protein activation. Additionally, the active receptor conformations which prefer on this beta-arrestin signaling are likely different from those activating G protein signaling. […] The goal of this screening project will be to discover and optimize novel beta-arrestin-biased ligands for beta2-AR signaling. A luminescent cell-based assay for beta2-AR-mediated agonism, known as the Tango assay, has been validated in which ligand binding of a recombinant beta2-AR and subsequent recruitment of a recombinant beta-arrestin lead to the release of the transcriptional activator tTA, which upregulates transcription of a tTA-responsive luciferase gene. […] Compounds from the NCGC Sytravon Library collection were screened as a concentration-titration series that ranged from 46 microM to 0.6 nM. NIH Molecular Libraries Probe Production Network [MLPCN] NIH Chemical Genomics Center [NCGC] MLPCN Grant: Fast-track/HHSN271700800025C PI: Bryan Roth and Bob Lefkowitz
Tango cells were dispensed into white, solid, tissue-culture-treated 1536-well plates at 1500 cells/well in DMEM, containing 1% fetal bovine serum (FBS). Then, 23 nL of compounds or DMSO were delivered to each well using a pin tool. Plates were incubated at 37 degrees C, 5% CO2 for 18 hr. Then 2.5 uL luminescent substrate mix (in-house prepared: 150 mM Tris-Cl, pH 7.6, 3 mM MgCl2, 1% Triton X-100, 5 mM DTT, 0.5 mM CoA, 0.15 mM ATP, 0.44 mM D-luciferin, final concentrations) was added to each well. Plates were then incubated for 15 minutes at room temperature, and subsequently measured on a ViewLux plate reader for luminescent signal using a clear filter with a 10 second exposure and 2x binning. The %Activity was determined from the corrected luminescence values. […] Concentration-response curves were fitted to the signals arising from the resulting luminescence. The concentration-effect curves were then classified based on curve quality (r2), response magnitude and degree of measured activity, and compounds were subsequently categorized based on their curve class.
As for `OCc1cnc(SCc2ccc(F)cc2)n1Cc1ccc(F)cc1`, the compound was called inactive.

Regarding `CCOc1cc2[nH]c(=O)n(Cc3ccc(C(=O)NCCN(CC)CC)cc3)c(=O)c2cc1OCC`, the call was inactive. `COc1ccc(Nc2ncc3c(n2)CCN(C(=O)OC(C)(C)C)C3)cc1`: the result was inactive. Take `CCOC(=O)CNC(=O)c1cc2c(=O)n3cccc(C)c3nc2s1`: the result was inactive. Take `COC(=O)c1ccc(NC(=O)CCc2c(C)nn(-c3ccc(N4CCCC4)nn3)c2C)cc1`: the compound was classed as inactive. The same measure for `CC(=O)N1CCCc2cc(S(=O)(=O)N3CCC(C(=O)NCc4ccc(C)cc4)CC3)ccc21`: “inactive”; for `O=C1CC(c2ccc(F)cc2F)c2cc3c(cc2N1)OCO3` (configuration not stated): “inactive”; for `COc1cccc(NC(=O)CSc2cc(=O)n(C)c3ccc(Cl)cc23)c1`: “inactive”. To `CC(=O)c1cccc(NC(=O)c2nc(-c3ccccc3)n(-c3cccc(C)c3)n2)c1` belongs “inactive”; to `O=C(Nc1ccc2nc(SCC(=O)N3CCCc4ccccc43)sc2c1)c1ccc(Cl)cc1`, “inactive”. As to `COc1ccc(NC(=O)c2cc3cc(C)ccc3n2C)cc1`, the result was inactive. As for `CCc1ccc(NC(=O)CN2CCSc3ccc(S(=O)(=O)N4CCCC4)cc32)cc1`, the compound was called inactive. Take `O=c1cc2nc(-c3ccccc3)nc(SCCOc3ccc(Cl)cc3)n2[nH]1`: the compound was classed as inactive.

As for `CCc1ccc(Sc2cc(C(=O)NCCCOC(C)C)c3ccccc3n2)cc1`, the outcome was inactive. Consider `Cn1c(=O)c2c(nc(NCCc3ccccc3)n2Cc2ccccc2Br)n(C)c1=O`, for which the compound was called inactive. On to `O=C(CSc1ncc(S(=O)(=O)c2ccc(Br)cc2)c(=O)[nH]1)Nc1ccc2c(c1)OCCO2`, for which the compound was classed as inactive. On to `CCN1CCN(c2cc(C)c3cc(NC(=O)c4cc(Cl)ccc4OC)ccc3n2)CC1`, for which the outcome was inactive. Consider `Cc1cccc(-n2c(=O)c3c(c4cc(C)ccc4n3C)n(CC(=O)Nc3ccccc3Cl)c2=O)c1`, for which the result was inactive. Regarding `CCc1ccccc1NC(=O)CSc1nc(C)c(C(=O)Nc2ccccc2)c(-c2ccc(Cl)cc2)c1C#N`, the compound was classed as inactive.

For the compound `O=C(NCc1ccccc1Cl)C1=Cc2cc(Br)ccc2OC1`, the result was inactive. For `COC(=O)C1=C(c2ccccc2)c2ccccc2S(=O)(=O)N1CC(=O)Nc1ccccc1C(F)(F)F`, the compound was called inactive.

`Cc1ccc2cccc(NC(=O)c3cccc4ccccc34)c2n1`: the result was inactive. For the compound `CC(C)OCCCn1c(SCC(=O)c2ccccc2)nc2c(sc3ccccc32)c1=O`, the outcome was inactive. In the case of `CCC(C)Nc1oc(-c2ccc(COc3ccc(Cl)cc3)o2)nc1C#N` (configuration not stated), the result was inactive. For the compound `Cc1ccc(NC(=O)c2nc(S(=O)(=O)Cc3cccc(C)c3)ncc2Cl)cc1`, the outcome was inactive.

For `COc1ccc(C2C(=O)N(C3CCCCCC3)CC(=O)N2CCc2ccc(Cl)cc2)cc1OC` (configuration not stated), the compound was classed as inactive. To `CCOC(=O)c1cnc2c(C)cc(Cl)cc2c1NCCc1ccc(OC)c(OC)c1` belongs “inactive”; to `Cc1cccc(CC(=O)Nc2cccc(-c3cn4cccnc4n3)c2)c1`, “inactive”.

Regarding `Cc1cc(C)cc(NC(c2nnc(-c3cccc(F)c3)o2)c2ccc(F)cc2Cl)c1` (configuration not stated), the compound was called inactive. For `Cn1nnnc1SCCCNCc1cccc(OCc2ccc(Cl)cc2)c1`, the call was inactive. `COCCn1c(CCC(=O)Nc2cc(C)ccc2C)nc2cccnc21`: the compound was called inactive.

For `O=C(CSc1oc(-c2ccccc2)nc1S(=O)(=O)c1ccc(Br)cc1)NC1CCCCC1`, the compound was classed as inactive.

As for `COc1ccccc1CNC(=O)CCCCn1c(=O)c2ccccc2n(CC(=O)Nc2cc(Cl)ccc2C)c1=O`, the result was inactive. Take `COc1cccc(CNC(=O)Cc2csc3nc(-c4ccccc4)cn23)c1`: the call was inactive. The same measure for `Cn1c(COc2ccccc2C(C)(C)C)nc2ccccc21`: “inactive”; for `Cc1ccc(CNC(=O)CSc2c(C)cnc3c2c(=O)n(C)c(=O)n3C)cc1`: “inactive”. On to `Cc1ccc(CN2CCC(CNC(=O)c3cnn(-c4ccc(C)cc4)c3C3CCN(C(=O)OC(C)(C)C)CC3)CC2)cc1`, for which the outcome was inactive. On to `CSc1nc(=O)c2c(n1C)NC(=O)CC2c1ccccc1OC(C)C` (configuration not stated), for which the result was inactive. To `COc1ccc(-c2c(C)c3ccc(O)c(CN4CCCC4)c3oc2=O)cc1OC` belongs “inactive”; to `COc1ccccc1NC(=O)c1oc2ccccc2c1NC(=O)COc1ccccc1OC`, “inactive”; to `CC(=O)N1CCc2cc(S(=O)(=O)NC(Cc3ccccc3)C(=O)NCc3ccc(C)cc3)ccc21` (configuration not stated), “inactive”. Turning to `O=C1Cc2cc(S(=O)(=O)Nc3ccc(OC(F)(F)F)cc3)cc3c2N1CCC3`, the compound was classed as inactive.

Consider `CC1CCCN(c2nc3c(S(=O)(=O)c4ccc(C(C)C)cc4)nnn3c3ccsc23)C1` (configuration not stated), for which the outcome was inactive. To `Cc1ccc(CSc2nc3ccsc3c(=O)n2CCC(C)C)cc1` belongs “inactive”; to `CCOc1ccccc1CNC(=O)C1CCCN(S(=O)(=O)c2ccc3c(ccn3C)c2)C1` (configuration not stated), “inactive”.

Regarding `Cc1ccc2c(=O)cc(C(=O)Nc3sc4c(c3C(=O)NCc3cccnc3)CCCC4)oc2c1`, the outcome was inactive.

`COc1ccc(C(=O)Nc2ccc3nc(N4CCCCC4)cc(C)c3c2)cc1OC`: the call was inactive. To `COC(=O)CC1Oc2ccccc2-n2cc(-c3ccccc3)nc21` (configuration not stated) belongs “inactive”. In the case of `CCOC(=O)c1cc(-c2ccc(OC)c(S(=O)(=O)Nc3ccc(OC)cc3OC)c2)on1`, the call was inactive.

`Cc1cccc(NC(=O)c2ccc3nc(C(C)C)oc3c2)c1C`: the result was inactive. `COc1ccc(Cl)cc1-n1c(CCC(=O)O)ccc1-c1ccc(C)cc1`: the compound was classed as inactive. In the case of `O=C(Nc1ccccc1F)C(c1ccccc1)N1Cc2ccccc2C1=O` (configuration not stated), the call was inactive. Turning to `Cc1ccc(-c2cc(N)n(Cc3cccc(Cl)c3)n2)cc1`, the call was inactive. The same measure for `Cc1nc(SCC(=O)N2CCN(c3ccccc3)CC2)[nH]c(=O)c1C`: “inactive”. To `Cc1ccc(C)c(N2CCN(C(=O)C3CCC(CNS(=O)(=O)c4cccs4)CC3)CC2)c1` (configuration not stated) belongs “inactive”; to `CCOc1ccc(CNCCSc2nnnn2C)cc1`, “inactive”. To `NS(=O)(=O)c1ccc(NC(=O)C(=O)Nc2ccc3nc4n(c(=O)c3c2)CCCCC4)cc1` belongs “inactive”; to `CCc1ccc(-n2nnc(-c3nc(-c4ccccc4)no3)c2C)cc1`, “inactive”. As for `COc1cccc(CNc2nccn(-c3ccc(OC)c(OC)c3)c2=O)c1`, the compound was called inactive.

On to `COc1ccc(NC(=O)CSc2nc3ccccc3[nH]2)cc1`, for which the result was inactive. `CC(C)c1ccc(NC(=O)C2CCN(c3nc(-c4ccc(C(C)C)cc4)no3)CC2)cc1`: the compound was classed as inactive. With `CCOc1cccc2cc(-c3cn4c(n3)sc3cc(C)ccc34)c(=O)oc12`, the call was inactive. For the compound `CCc1cc2c(cc3c(=O)n(CC(=O)NCc4cccc(Cl)c4)nc(CC)n32)s1`, the call was inactive. To `Cc1cc(C)cc(NS(=O)(=O)c2cc3c(cc2C)NC(=O)CO3)c1` belongs “inactive”; to `Cc1[nH]c2ccccc2c1C(c1ccccc1)c1cccs1` (configuration not stated), “inactive”. As to `CCOC(=O)c1c(C)[nH]c(C)c1S(=O)(=O)N1CCC(C(=O)Nc2ccc(C)c(Cl)c2)CC1`, the outcome was inactive. With `Cc1csc2nc(COc3ccc(NC(=O)COc4ccccc4)cc3)cc(=O)n12`, the compound was called inactive.

Consider `COc1ccc(OC)c(CNC(=O)c2c3c(nc4ccccc24)C(=O)N(C2CCCCC2)C3)c1`, for which the outcome was inactive.

Regarding `Cc1ccc(NC(=O)CN2C(=O)C(c3ccc(F)cc3)=NC23CCCCCC3)c(C)c1`, the result was inactive. In the case of `CCOc1ccc(C(=O)Nc2ccc3nc4c(c(Nc5ccccc5OC)c3c2)CCCC4)cc1`, the compound was classed as inactive. As to `CCc1ccc(S(=O)(=O)c2nnn3c2nc(N2CCN(CC)CC2)c2sccc23)cc1`, the compound was called inactive.

In the case of `O=C(c1ccccc1F)N1CCC(c2nc3c(nnn3Cc3cccc(F)c3)c(=O)[nH]2)CC1`, the call was inactive.

Take `Cc1cc(=O)c2cc(C(=O)Nc3cccc(C)c3C)ccc2[nH]1`: the outcome was inactive.

Take `O=C(Nc1nnc(S(=O)(=O)N2CCOCC2)s1)c1cccc(Br)c1`: the call was inactive.

Regarding `COc1cccc(-c2nnc(SCC(=O)N3CCC(C)CC3)o2)c1`, the compound was classed as inactive. As to `COc1ccc2c(C)c(CCC(=O)NCc3ccc(OC)c(OC)c3)c(=O)oc2c1`, the compound was classed as inactive. The same measure for `O=C(Cn1cc(SCc2cccc(Cl)c2)c2ccccc21)N1CCCCC1`: “inactive”; for `COc1ccc(-c2cn3c(n2)sc2cc(C(=O)Nc4ccccc4F)ccc23)cc1`: “inactive”. Consider `COc1cc(OC)c(OC)cc1/C=C/c1nc2ccccc2c(=O)n1-c1ccc(Br)c(C)c1`, for which the call was inactive. In the case of `CCOC(=O)c1c(S(=O)(=O)N2CCCC(C(=O)NCc3ccc(F)cc3)C2)c(C)n(CC)c1C` (configuration not stated), the call was inactive. Take `COc1ccc(CCNC(=O)CCCCn2c(=O)c3ccccc3n(Cc3ccccc3C)c2=O)cc1OC`: the outcome was inactive. `CCOc1ccc(S(=O)(=O)c2cn(Cc3ccccc3)c3ccc(OCC)cc3c2=O)cc1`: the outcome was inactive. Take `COc1ccc(NC(=O)CSc2nccn2C2CCCC2)cc1OC`: the result was inactive.

As for `Cc1ccc(-c2cnc(C3CC3)o2)cc1S(=O)(=O)Nc1cccc(C)c1C`, the result was inactive. As to `COc1ccc(S(=O)(=O)NCC(c2ccco2)N2CCOCC2)cc1` (configuration not stated), the compound was classed as inactive. With `CCOC(=O)c1c(NC(C)=O)c2c3c(sc2n1Cc1c(C)cc(C)cc1C)CCCC3`, the outcome was inactive. The same measure for `COc1ccc(-c2[nH]c3c(c2-c2c(-n4cccc4)n(C)c(=O)n(C)c2=O)c(=O)n(C)c(=O)n3C)cc1`: “inactive”; for `CC(C)c1ccc(NC(=O)Cn2nnc(C(=O)NCCc3ccccc3)c2N)cc1`: “inactive”.

In the case of `CCn1c(=O)cc(OCC(=O)Nc2cc(Cl)c(OC)cc2OC)c2ccccc21`, the call was inactive.

`CCc1ccc(NC(=O)Cn2c(=O)n(CCC(=O)NCc3ccc4c(c3)OCO4)c(=O)c3ccccc32)cc1`: the compound was classed as inactive. In the case of `Cc1cc(C)cc(NC(=O)CSc2nc3nccnc3c(=O)n2CCc2c[nH]c3ccccc23)c1`, the outcome was inactive. `Cc1c(NC(=O)Cc2ccccc2)cccc1-c1nc2cccnc2s1`: the call was inactive.

Consider `COc1ccc(S(=O)(=O)NCC(c2ccc(N(C)C)cc2)N2CCCC2)cc1` (configuration not stated), for which the call was inactive. To `COc1ccc(N2CCN(S(=O)(=O)CCNC(=O)C(c3ccccc3)c3ccccc3)CC2)cc1` belongs “inactive”; to `N#C/C(=C\c1cccc(F)c1)c1nc(-c2cc3c(ccc4ccccc43)oc2=O)cs1`, “inactive”; to `CCn1c2ccccc2c2nnc(N3CCN(c4cc(C)ccc4C)CC3)nc21`, “inactive”. As to `CCOc1ccc(OCC)c(NC(=O)c2c(C)nn(-c3ccccc3)c2-n2cccc2)c1`, the call was inactive.
